{"source": "the supplement of paper PMC9135407", "test_system": "primary human hepatic stellate cells (donor 1)", "assay": "scaled lipid accumulation score (0 = DMSO-like, 1 = nortriptyline-like); higher = stronger HSC inactivation (lipid re-accumulation), active = hit call of the paper", "conditions": "48 h", "procedure": "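Primary lipid accumulation screen in primary human hepatic stellate cell myofibroblasts (donor 1, passage 8) in 384-well plates. 100 nL of library compound was pin-transferred into 30 µL medium in duplicate, and cells were treated for 48 h. The 'Scaled' score combines distance from plate baseline, toxicity and reproducibility penalties, and is normalised to nortriptyline (positive) and DMSO (negative) controls on each plate. A hit is defined as scaled >0.85 or among the top 3 wells per plate.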", "key": {"[1]": {"conditions": "library stock concentration: 10 mM"}, "[2]": {"conditions": "library stock concentration: 8.6 mM"}, "[3]": {"conditions": "library stock concentration: 1 mM"}, "[4]": {"conditions": "library stock concentration: 3.33 mM"}}, "note": "Values joined by “and” are separate entries in the source; they are usually repeats but may differ in a detail not shown here. Identical values can stand only once. Counter-ions that a name gives are not always drawn. About 620 (11%) of roughly 5,800 compounds showed activity. This is one part of a sample in which actives are shown more often than they occur. Values without a mark were called inactive.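 Rule for the calls: active = score above a cut-off or among the top three wells of a plate; in these data no inactive exceeds 0.85.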", "data": [{"smiles": "Cc1c2ccncc2c(C)c2c1[nH]c1ccccc12", "note": "[Ellipticine]", "values": [{"measurement": "scaled lipid accumulation score", "result": 0.623}, {"measurement": "scaled lipid accumulation score", "setting": "[1]", "result": "≤ -0.07"}]}, {"smiles": "CCC(N)C(O)c1ccc(O)c(O)c1", "note": "(configuration not stated) [Ethylnorepinephrine hydrochloride]", "values": [{"measurement": "scaled lipid accumulation score", "setting": "[2]", "result": "≤ 0"}, {"measurement": "scaled lipid accumulation score", "setting": "[1]", "result": "≤ -0.027"}]}, {"smiles": "NCC(O)c1cc(O)c(O)cc1F", "note": "(configuration not stated) [6-Fluoronorepinephrine hydrochloride]", "values": [{"measurement": "scaled lipid accumulation score", "setting": "[1]", "result": "≤ 0"}]}, {"smiles": "CCCCC/C=C\\C/C=C\\C/C=C\\C/C=C\\CCCC(=O)Nc1ccc(O)cc1C", "values": [{"measurement": "scaled lipid accumulation score", "setting": "[3]", "result": 0.064}]}, {"smiles": "CCCCCCCC/C=C\\CCCCCCCC(=O)N[C@H](C)CO", "values": [{"measurement": "scaled lipid accumulation score", "setting": "[3]", "result": 0.021}]}, {"smiles": "COc1cc(C(O)CN)ccc1O", "note": "(configuration not stated)", "values": [{"measurement": "scaled lipid accumulation score", "setting": "[1]", "result": "≤ -0.055"}]}, {"smiles": "C=C(C)[C@@H]1CCC(C)=C[C@H]1c1c(O)cc(O)cc1CCCCC", "values": [{"measurement": "scaled lipid accumulation score", "setting": "[3]", "result": "≤ 0"}]}, {"smiles": "CCCCC/C=C\\C/C=C\\C/C=C\\C/C=C\\CCCC(=O)N[C@@H](C)C(=O)O", "note": "[N-Arachidonoyl-L-Alanine]", "values": [{"measurement": "scaled lipid accumulation score", "setting": "[3]", "result": 0.035}]}, {"smiles": "CCn1cnc2c(Nc3cccc(Cl)c3)nc(N[C@@H]3CCCC[C@@H]3N)nc21", "values": [{"measurement": "scaled lipid accumulation score", "setting": "library stock concentration: 80 uM", "result": "≤ -0.016"}, {"measurement": "scaled lipid accumulation score", "setting": "library stock concentration: 400 uM", "result": "≤ -0.016"}, {"measurement": "scaled lipid accumulation score", "setting": "library stock concentration: 2 mM", "result": 0.503}, {"measurement": "scaled lipid accumulation score", "setting": "[1]", "result": "0.364 and 0.356"}]}, {"smiles": "CN1CCC[C@@H]1Cc1c[nH]c2ccc(Nc3ncccc3[N+](=O)[O-])cc12", "values": [{"measurement": "scaled lipid accumulation score", "setting": "[1]", "result": "≤ 0"}]}, {"smiles": "CC[C@]1(O)CC[C@H]2[C@@H]3CCC4=CCCC[C@@H]4[C@H]3CC[C@@]21C", "note": "[Ethylestrenol]", "values": [{"measurement": "scaled lipid accumulation score", "setting": "[1]", "result": "≤ 0"}]}, {"smiles": "CCN1C[C@]2(C)CC[C@H](O)[C@]34C1[C@@H](C[C@H]23)[C@@]1(O)C[C@H](OC)[C@H]2C[C@@H]4[C@@H]1[C@H]2O", "note": "[Karakoline]", "values": [{"measurement": "scaled lipid accumulation score", "result": "≤ 0"}]}, {"smiles": "C=C(C)[C@H]1CN[C@H](C(=O)O)[C@H]1CC(=O)O", "note": "[(-)-(.alpha.)-Kainic Acid (hydrate)]", "values": [{"measurement": "scaled lipid accumulation score", "setting": "[3]", "result": "≤ 0"}]}, {"smiles": "C=C(C)[C@H]1CN[C@H](C(=O)O)[C@H]1CC(=O)O", "note": "[Kainic acid]", "values": [{"measurement": "scaled lipid accumulation score", "setting": "[1]", "result": "≤ -0.055 and 0.031 and ≤ -0.009"}]}, {"smiles": "CC[C@H]1CN2CCc3cc(OC)c(OC)cc3[C@@H]2C[C@@H]1C[C@H]1NCCc2cc(OC)c(OC)cc21", "note": "[Emetine dihydrochloride hydrate]", "values": [{"measurement": "scaled lipid accumulation score", "setting": "[1]", "result": 0.835}]}, {"smiles": "COc1cc2c(cc1OC)C(C)NCC2", "note": "(configuration not stated)", "values": [{"measurement": "scaled lipid accumulation score", "result": 0.537}]}, {"smiles": "CC[C@H]1CN2CCc3cc(OC)c(OC)cc3[C@@H]2C[C@@H]1C[C@H]1NCCc2cc(OC)c(OC)cc21", "note": "[Emetine]", "values": [{"measurement": "scaled lipid accumulation score", "setting": "[1]", "result": 0.627}]}, {"smiles": "COc1cc2c(cc1OC)C1CC(=O)C(CC(C)C)CN1CC2", "note": "(configuration not stated) [Tetrabenazine]", "values": [{"measurement": "scaled lipid accumulation score", "setting": "[1]", "result": "≤ 0 and ≤ -0.001"}]}, {"smiles": "CC[C@H]1CN2CCc3cc(OC)c(OC)cc3C2C[C@@H]1CC1NCCc2cc(OC)c(OC)cc21.Cl.Cl", "note": "(some centres not stated) [Emetine]", "values": [{"measurement": "scaled lipid accumulation score", "setting": "library stock concentration: 3.6 mM", "result": "1.37 (active)"}]}, {"smiles": "CC[C@H]1CN2CCc3cc(OC)c(OC)cc3[C@@H]2C[C@@H]1C[C@H]1NCCc2cc(OC)c(OC)cc21.Cl.Cl", "note": "[Emetine dihydrochloride]", "values": [{"measurement": "scaled lipid accumulation score", "result": "0.98 (active)"}]}, {"smiles": "CC(=O)[C@H]1CC[C@H]2[C@@H]3CC[C@H]4C[C@](C)(O)CC[C@]4(C)[C@H]3CC[C@]12C", "note": "[Ganaxolone]", "values": [{"measurement": "scaled lipid accumulation score", "setting": "[1]", "result": "0.134 and ≤ -0.001"}]}, {"smiles": "CCCCCCC(=O)O[C@H]1CC[C@H]2[C@@H]3C[C@@H](O)C4=CC(=O)CC[C@]4(C)[C@H]3CC[C@]12C", "note": "[6.beta.-Testosterone Enanthate]", "values": [{"measurement": "scaled lipid accumulation score", "setting": "[3]", "result": 0.05}]}, {"smiles": "c1ccc(/N=N/c2ccccc2)cc1", "note": "[Azobenzene]", "values": [{"measurement": "scaled lipid accumulation score", "setting": "[1]", "result": "≤ 0"}]}, {"smiles": "CC1=C2[C@H]3OC(=O)[C@@H](C)[C@@H]3CC[C@@]2(C)C=CC1=O", "note": "[alpha-Santonin]", "values": [{"measurement": "scaled lipid accumulation score", "result": "≤ 0"}]}, {"smiles": "C[C@H]1CC[C@]2(NC1)O[C@H]1C[C@H]3[C@@H]4CC[C@H]5C[C@@H](O)CC[C@]5(C)[C@H]4CC[C@]3(C)[C@H]1[C@@H]2C", "note": "[Tomatidine]", "values": [{"measurement": "scaled lipid accumulation score", "result": 0.117}]}, {"smiles": "C[C@]12CC[C@H]3[C@@H](CC[C@]4(O)C[C@@H](O)CC[C@]34C=O)[C@@]1(O)CC[C@@H]2C1=CC(=O)OC1", "note": "[Strophanthidin]", "values": [{"measurement": "scaled lipid accumulation score", "result": "0.887 (active)"}]}, {"smiles": "C[C@H]1O[C@@H](O[C@H]2CC[C@]3(C=O)[C@H]4CC[C@]5(C)[C@@H](C6=CC(=O)OC6)CC[C@]5(O)[C@@H]4CC[C@]3(O)C2)C[C@H](O)[C@@H]1O", "note": "[Helveticoside]", "values": [{"measurement": "scaled lipid accumulation score", "result": 0.504}]}, {"smiles": "C[C@]12CCC3C(CC[C@]4(O)C[C@@H](O)CC[C@]34C=O)[C@@]1(O)CCC2C1=CC(=O)OC1", "note": "(some centres not stated) [Strophanthidin]", "values": [{"measurement": "scaled lipid accumulation score", "setting": "[1]", "result": "1.12 (active)"}]}, {"smiles": "CCN1C[C@]2(COC(=O)c3ccccc3N3C(=O)C[C@H](C)C3=O)CC[C@H](OC)[C@@]34[C@@H]5C[C@H]6[C@H](OC)[C@@H]5[C@](O)(C[C@@H]6OC)[C@](O)([C@@H](OC)[C@H]23)[C@@H]14", "note": "[Methyllycaconitine citrate]", "values": [{"measurement": "scaled lipid accumulation score", "setting": "[1]", "result": "≤ -0.006"}]}, {"smiles": "CCC1(c2ccc(N)cc2)CCC(=O)NC1=O", "note": "(racemic) [Dl-aminoglutethimide]", "values": [{"measurement": "scaled lipid accumulation score", "setting": "[2]", "result": 0.005}]}, {"smiles": "NC(CP(=O)(O)O)C(=O)O", "note": "(configuration not stated)", "values": [{"measurement": "scaled lipid accumulation score", "setting": "[1]", "result": 0.082}]}, {"smiles": "CCCCCCCCCCCCCCCCOCC(COP(=O)([O-])OCC[N+](C)(C)C)OC(C)=O", "note": "(stereo not drawn) [Enantio-PAF C16]", "values": [{"measurement": "scaled lipid accumulation score", "setting": "[3]", "result": 0.064}]}, {"smiles": "O=[N+]([O-])C=Cc1ccc2c(c1)OCO2", "values": [{"measurement": "scaled lipid accumulation score", "setting": "[4]", "result": "1.44 (active)"}, {"measurement": "scaled lipid accumulation score", "setting": "[1]", "result": "0.901 (active)"}]}, {"smiles": "O=C(Oc1ccc([N+](=O)[O-])cc1)N1CCC(C(O)(c2ccc3c(c2)OCO3)c2ccc3c(c2)OCO3)CC1", "values": [{"measurement": "scaled lipid accumulation score", "setting": "[4]", "result": "≤ 0"}, {"measurement": "scaled lipid accumulation score", "setting": "[1]", "result": "≤ -0.001"}]}, {"smiles": "C=CCc1ccc2c(c1)OCO2", "note": "[Safrole]", "values": [{"measurement": "scaled lipid accumulation score", "setting": "[1]", "result": 0.109}]}, {"smiles": "c1cc2c(cc1[C@H]1OC[C@H]3[C@@H]1CO[C@@H]3c1ccc3c(c1)OCO3)OCO2", "note": "[Sesamin]", "values": [{"measurement": "scaled lipid accumulation score", "setting": "[4]", "result": "≤ 0"}, {"measurement": "scaled lipid accumulation score", "setting": "[1]", "result": "≤ 0"}]}, {"smiles": "O=[N+]([O-])/C=C/c1ccc2c(c1)OCO2", "note": "[Syk Inhibitor III]", "values": [{"measurement": "scaled lipid accumulation score", "setting": "[4]", "result": 0.609}]}, {"smiles": "O=[N+]([O-])/C=C/c1ccc2c(c1)OCO2", "values": [{"measurement": "scaled lipid accumulation score", "setting": "[1]", "result": "0.967 (active)"}]}, {"smiles": "C=C1C/C(=C/C)C(=O)O[C@@H]2CCN3CC=C(COC(=O)[C@]1(C)O)[C@H]23", "note": "[Seneciphylline]", "values": [{"measurement": "scaled lipid accumulation score", "result": "≤ 0"}]}]}
